Source: PubChem
HT1080-NT tox = kills 2HG-producing HT-1080-NT fibrosarcoma cells. HT-1080-NT fibrosarcoma viability, CellTiter-Glo ATP luminescence, 48 h. Potency, µM (doses to about 46.1 µM), most hits filed as cytotoxic. hit rate 1.6% among 360,000. AID 686970;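 also: NT is the 2HG producing partner of a matched IDH1 knockdown line; nearly all actives have a fitted effect of over 55% in size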
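A 48-hour cytotoxicity screen used HT-1080-NT cells plated 2 hours before compound delivery. ATP-based CellTiter-Glo luminescence measured viability, normalized to DMSO and no-cell controls.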
IL-1B inflam inh = inflammasome signaling inhibition, IL-1 beta readout; THP-1 LPS/ATP IL-1B secretion, AlphaLISA, 16 h; stronger effect = lower value; activity change, % at 57.5 µM; hit rate 4.7% among 360,000; AID 743279; in the data active = activity change below about -50%; inconclusive = mostly about -30% to -49%
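THP-1 cells pretreated 1 hr with compounds (up to 57.5 uM final), then stimulated with LPS (250 ng/mL final) plus ATP (1.25 mM final); secreted IL-1B measured by AlphaLISA after 16 hr, decreased signal indicating inhibition.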
TDP1 cell CPT = growth inhibition of DT40 Tdp1-/-;hTDP1 cells with camptothecin (screen for TDP1 inhibitors); chicken DT40 Tdp1-/-;hTDP1 cells + 20 nM CPT, ATP luminescence, 48 h; Potency, µM (doses to about 46.2 µM), hits mostly inhibitors; AID 686979; hit rate 12% among 420,000; also: nearly all actives have a fitted effect of over 55% in size
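Chicken DT40 Tdp1-/- cells stably complemented with human TDP1 were seeded at 400 cells/well in medium containing 20 nM camptothecin, exposed to pin-transferred compounds, and grown at 37 °C for at least 48 hr. Viability was read as ATP luminescence.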
TDP1 cell noCPT = qHTS for Inhibitors of human tyrosyl-DNA phosphodiesterase 1 (TDP1): qHTS in cells in absence of CPT; DT40 Tdp1-/- hTDP1 cells, no CPT, ATP luminescence, 48 h; Potency, µM (titrated, usually from 46.2 µM), actives largely listed as inhibitors; hit rate 15% among 420,000; AID 686978, 2013; also: nearly all actives have a fitted effect of over 55% in size
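A cellular qHTS used chicken DT40 cells lacking endogenous Tdp1 but carrying stably transfected human TDP1. Compounds were applied without camptothecin, and cell growth kinetics were judged by ATP-dependent luminescence after ≥48 hr.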
HT1080 IDH1KD tx = HT-1080 IDH1 knockdown cell toxicity (counter line); AID 686971; hit rate 2% among 360,000; Potency, µM (top dose mostly 46.1 µM), most hits filed as cytotoxic; HT-1080 IDH1 knockdown viability, ATP luminescence, 48 h
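IDH1KD HT-1080 cells, 750/well, RPMI + 5% FBS; compound pinned after 2 h settling; 48 h, 37 °C; CellTiter-Glo luminescence; % activity normalised to DMSO and no-cell wells; curves fitted, classed by r2 and efficacy.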
Hits are given with their value; i = inactive; ? = inconclusive; nt = no result given; [ ] = another dose, or the depositor's remark. Most compounds without a hit are left out; they make up all but 19% or so of the library. Unless noted, calls follow the shape of the dose curve; as a rule, active = well fitted curve in the direction sought with a large enough effect; inconclusive = small, poorly fitted or top-dose-only effect, or another doubt; inactive = no such curve, though single readings can be large; an effect the other way counts as inactive or inconclusive.

SMILES | HT1080-NT tox | IL-1B inflam inh | TDP1 cell CPT | TDP1 cell noCPT | HT1080 IDH1KD tx
CCN(CC)CCn1c2ccccc2c(=O)c2c(O)ccc(O)c21 | i | i | 7.3µM | 21µM | i
COc1ccc(N(C(=O)Cn2nnc(-c3ccccc3F)n2)C(C(=O)NCC2CCCO2)c2ccc(Cl)cc2)cc1 (centres undefined) | i | i | ? | 9.2µM | i
Cc1ccccc1OCc1nc2ccccc2n1Cc1ccccc1Cl | nt | nt | ? | 10µM | nt
Cc1ccn2c(=O)nc(SCC(=O)N3N=C(c4cccs4)CC3c3ccc(F)cc3)nc2c1 (centres undefined) | i | i | ? | 18.4µM | i
Cc1nc(SCc2ccccc2Cl)c(C#N)c(C)c1C | nt | nt | i | ? | nt
CC(OC(=O)/C(C#N)=C/c1ccc(N(C)C)cc1)C(=O)N(C)Cc1ccccc1 (centres undefined) | i | i | ? | 12µM | i
CC(=O)N[C@@H](C(=O)O)C(C)(C)SN=O | nt | nt | i | i | nt
O=C(N/N=C/c1cc(Cl)ccc1O)c1ccc(Br)cc1 | 9.2µM | i | 5.17µM | 5.8µM | 5.8µM
O=C1NCN(C2CCCCC2)CN1 | i | i | i | i | i
O=[N+]([O-])/C=C/c1cc2ccccc2[nH]1 | i | i | 21µM | 18µM | i
CC/C(=N\NC(=O)c1ccc(CN(C)S(=O)(=O)c2ccc(C)cc2)cc1)c1ccc(OC(F)F)cc1 | i | i | ? | 21µM | i
O=S(=O)(NCc1c(Cl)cccc1Oc1ccccc1)c1ccc(F)cc1 | i | i | ? | ? | i
CCCn1nc2cc(C(=O)NCCc3cccs3)ccc2c1OCC | i | i | i | 18.4µM | i
Cc1ccc(/C=C\c2nccc3c2[nH]c2ccccc23)cc1 | i | i | ? | ? | ?
CN(C(=O)c1cccc(NC(=O)Cc2ccc(NC(=O)C3CCN(C(=O)c4ccccc4)CC3)cc2)c1)C1CCCCC1 | i | i | 23µM | ? | i
c1ccc(CNn2nnnc2-c2ccccc2)cc1 | i | i | i | i | i
N#C/C(=C\c1cc2c(cc1Br)OCO2)C(=O)NCC1CCCO1 (centres undefined) | i | -77 | ? | ? | i
COc1cc(-c2nnc(SCC(=O)Oc3ccc(C)cc3C)o2)cc(OC)c1OC | nt | nt | i | i | nt
CCOC(=O)Cc1[nH]nc2c1C(c1ccsc1)C(C#N)=C(N)O2 (centres undefined) | i | -64.8 | ? | ? | i
CSc1cccc(NC(=O)NCc2cccc(CNC(=O)Nc3cccc(SC)c3)c2)c1 | 23µM | i | ? | ? | ?
Cc1ccc(NCCN(C)C)c2c(=O)c3cc(O)ccc3sc12 | ? | -102 | 0.15µM | 0.18µM | ?
O=C(N/C(=C\c1ccc([N+](=O)[O-])cc1)C(=O)N1CCCCC1)c1ccccc1 | i | i | ? | ? | i
O=C(Nc1cccc(C(F)(F)F)c1)C1CCCN1S(=O)(=O)c1cccc2cccnc12 (centres undefined) | i | i | 23µM | 16µM | i
COc1ccccc1C(=O)Nc1ccc(-c2nc3cc(C)cc(C)c3o2)cc1 | nt | nt | i | i | nt
CC(=O)Nc1ccc(OCCCN2CCC(C(O)(c3ccccc3)c3ccccc3)CC2)cc1 | i | i | ? | ? | ?
SMILES | HT1080-NT tox | IL-1B inflam inh | TDP1 cell CPT | TDP1 cell noCPT | HT1080 IDH1KD tx
COc1ccc(OC)c(CCNC(=O)C2CCN(c3nnc(-n4cccc4)s3)CC2)c1 | i | i | ? | ? | i
NCCNCCN | nt | nt | i | i | nt
CN(CCO)c1cccc2c1S(=O)(=O)N[C@H](Cc1ccccc1)CO2 | i | i | i | i | i
COc1ccc(NC(=O)CSc2nc3ccsc3c(=O)n2CCCCCC(=O)O)cc1 | i | i | i | i | i
Cc1cccc(C)c1NC(=O)C(C1CC1)n1c(=O)c(-c2ccccc2)nc2ccccc21 (centres undefined) | i | i | ? | ? | i
CC(C)OC(=O)c1ccc(NC(=O)CSc2nc(-c3cccs3)cc(C(F)(F)F)n2)cc1 | nt | nt | 16µM | 29µM | nt
CCC1CN(C(=O)Nc2ccccc2C(F)(F)F)c2ccccc2O1 (centres undefined) | nt | nt | i | i | nt
CC(C)OCCOc1ccc2oc(-c3ccco3)cc(=O)c2c1 | i | -66.5 | i | ? | i
CCOC(=O)C1(CCOC)CCN(Cc2ccncc2)CC1 | i | i | i | i | i
NC(=S)NNC(=O)Nc1ccc(Cl)c(Cl)c1 | i | i | ? | i | i
CCCn1c(CCC(=O)Nc2ccccc2Cc2ccccc2)nc2cc(S(=O)(=O)N3CCOCC3)ccc21 | i | i | 16µM | 23µM | i[9.24 µM]
O=C(COc1ccccc1)Nc1nc2ccccc2[nH]1 | i | i | ? | 16µM | i
Cc1ccc(NC(=O)C2CCN(c3ncccn3)CC2)cc1F | nt | nt | i | i | nt
Cc1csc(NC(C)c2nc3cc(Cl)c(N4CCCCC4)cc3n2CCOCCO)n1 (centres undefined) | i | i | ? | ? | i
O=C1c2ccc(O)c(O)c2C(=O)c2c(O)ccc(O)c21 | nt | nt | 10µM | ? | nt
CCOc1ccc(Nc2ccc([N+](=O)[O-])c3nonc23)cc1 | i | i | ? | 23.1µM | i
CN(C)CCCN(C(=O)c1ccc2c(c1)OCCO2)c1nc2ccccc2s1 | nt | nt | ? | 16.4µM | nt
COC1=CC(=O)OC(c2cccc(Cl)c2)C1 (centres undefined) | i | i | i | i | i
CN(C)CC1CCCCC1C1(O)c2ccccc2CSc2sccc21 (centres undefined) | 18µM | ? | ? | ? | 18µM
CCN(CC)C(=O)Cn1cc(C(=O)C(=O)N(CC)C2CCCCC2)c2ccccc21 | i | i | ? | ? | i
O=C(NC(=S)Nc1ccc(CN2CCOCC2)cc1)c1cc2ccccc2o1 | i | i | ? | i | i
Cc1ccc(S(=O)(=O)N2C[C@@H](C)[C@]3(C2)[C@H](O)[C@H](OC(=O)NC2CC2)C[C@H]2C(=O)N(c4ccccc4)C(=O)[C@H]23)cc1 | i | ? | ? | ? | i
CCCOc1ccc(C2C(=O)N(C3CCCCCC3)CC(=O)N2Cc2ccccc2OC)cc1OC (centres undefined) | nt | nt | 26µM | 16µM | nt
CCC1=NN(C(=O)C(=O)Nc2ccc(OC)cc2)C(O)(C(F)(F)F)C1 (centres undefined) | 8.91µM | i | i | i | 5.01µM
COc1ccc(CN(C)C(=O)c2ccc(NS(=O)(=O)c3ccc(F)cc3)cc2)c(OC)c1 | i | i | i | i | i
CC1Cc2cc(S(=O)(=O)N3CCN(c4ccccc4F)CC3)ccc2N1C(=O)C1CCC1 (centres undefined) | nt | nt | ? | i | nt
